These results are taken from PubChem BioAssay (Tox21).

Structures are written as SMILES. The source made the active and inactive calls. Calls follow the shape of the dose curve; as a rule, active = well fitted curve in the direction sought with a large enough effect in the repeat runs; inconclusive = weak or mixed curves; inactive = flat fitted curve, though single readings scatter.

The nature of the experiment: qHTS assay to test for compound auto fluorescence at 535 nm (green) in HEK293 cells (AID 720680). As to conditions: green autofluorescence 485/535 nm; series mostly up to 91.3 µM. The text has this: U.S. Tox21 Program National Center for Advancing Translational Sciences [NCATS] NIH Chemical Genomics Center [NCGC] U.S. Environmental Protection Agency [EPA] National Institutes of Environmental Health Sciences [NIEHS] National Toxicology Program [NTP] U.S. Food and Drug Administration [FDA] Tox21 Assay Overview: Compound auto fluorescence often interferes with screening of the compound library against various biological targets and signaling pathways. Some of these compounds may have fluorophoric properties. Such properties may interfere with the assay outputs resulting in false positives and/or negatives. To decrease such complications and ensure the compound activities are relevant in terms of biological response, the Tox21 10K compound library was screened for auto fluorescence. From the fluorophores used as reporter signals in our screening assays, the auto fluorescence equivalencies of compounds against three fluorophores have been evaluated: Triamterene, Fluorescein and Rose Bengal sodium for blue, green and red fluorescence, respectively. The fluorescence intensities were measured using Excitation/Emission wavelengths at 405/460nm, 485/535nm and 540/590nm for blue, green and red labels, respectively. This assay includes the green fluorescence data.
Tox21 Assay Protocol Summary: 2,000 HEK293 cells in 5 uL of culture medium containing 10% dialyzed FBS per well were dispensed into black wall/clear bottom 1536-well plates using a Multidrop Combi Dispenser (Thermo Scientific). The assay plates were incubated for 4-5 hr at 37C to allow cell attachment to the well bottom, followed by the transfer of 23 nL compound or DMSO vehicle by a pintool work station (Kalypsys, San Diego, CA). After the assay plates were incubated overnight at 37C and 5% CO2, fluorescence intensities in the assay plates were measured by an Envision (PerkinElmer, Shelton, CT) plate reader using three labels for measuring blue, green and red fluorescence at […] 460, 535 and 590nm respectively.
(In general: Quantitative high-throughput screening tests each substance at several concentrations.)
As for `O=C(O)C(Cl)Cl`, the compound was classed as inactive.
Take `O=[N+]([O-])O`: the call was inactive.
On to `CCCC[N+]1(C)CCCC1`, for which the result was inactive.
Next, `CCCCCCCCCCCCCC[P+](CCCCCC)(CCCCCC)CCCCCC`: “inactive”; `CCCC[n+]1ccccc1C`: “inactive”.
Then `CCNc1nc(Cl)nc(NCC)n1`, with “inactive”; and `CCCn1cc[n+](C)c1`, with “inactive”; and `O=c1[nH]c(=O)n(Cl)c(=O)n1Cl`, with “inactive”.
For `COc1ccccc1N`, the result was inactive.
Then `O=c1nc(O)n(Cl)c(=O)n1Cl`, with “inactive”; and `CCCCCCCCCCCCn1cc[n+](C)c1`, with “inactive”.
`Oc1cccc2cccnc12`: the outcome was inactive.
Turning to `COCC(=O)N(c1c(C)cccc1C)C(C)C(=O)OC` (stereo not given), the compound was classed as inactive.
Then `C[N+](C)(C)Cc1ccccc1`, with “inactive”; and `CCCCCCCCCCCCOS(=O)(=O)O`, with “inactive”.
As to `CC[N+]1(C)CCCC1`, the outcome was inactive.
Consider `CCCCCCCCCCCCCCCCn1cc[n+](C)c1`, for which the result was inactive.
Next, `CCCCCCCCn1cc[n+](C)c1`: “inactive”.
Consider `CCCCCCn1cc[n+](C)c1`, for which the result was inactive.
Regarding `CCCC[n+]1ccccc1`, the result was inactive.
With `CCCC[n+]1cccc(C)c1`, the call was inactive.
On to `C1CCC(NC2CCCCC2)CC1`, for which the compound was called inactive.
Then `O=S(=O)(O)O`, with “inactive”; and `CC[n+]1ccccc1`, with “inactive”; and `CCC[N+]1(C)CCCC1`, with “inactive”.
As to `O=P1(N(CCCl)CCCl)NCCCO1` (stereo not given), the compound was called inactive.
Next, `CC(Cl)(Cl)C(=O)O`: “inactive”; `CC(=O)O`: “inactive”.
In the case of `C[C@]12CCC(=O)C=C1CC[C@@H]1[C@@H]2CC[C@]2(C)C(=O)CC[C@@H]12`, the compound was classed as inactive.
As to `COP(=O)(OC)OC=C(Cl)Cl`, the result was inactive.
As to `CCC[N+]1(C)CCCCC1`, the compound was called inactive.
Next, `Nc1ccccc1`: “inactive”; `CCCCCCCCCCn1cc[n+](C)c1`: “inactive”.
On to `N#CS`, for which the compound was called inactive.
Consider `O=[N+]([O-])c1ccccc1O`, for which the result was inactive.
Next, `CCCC[n+]1ccc(C)cc1`: “inactive”.
With `Cc1cc(Cl)ccc1OCC(=O)O`, the compound was called inactive.
For the compound `CCCCCC[n+]1ccccc1`, the result was inactive.
As for `O=C(O)COc1ccc(Cl)cc1Cl`, the outcome was inactive.
As to `CCOP(=S)(OCC)Oc1ccc2c(C)c(Cl)c(=O)oc2c1`, the compound was classed as inactive.
